High-throughput results from PubChem BioAssay.
ClpP mod = qHTS Assay for Activators of ClpP; ATP-dependent Clp protease proteolytic subunit (Bacillus subtilis (strain 168)), P80244; AID 651965, 2013; Potency, µM (highest dose often 57.5 µM), inactives show at the top dose activity change, negative = active; 340,000 tested, 1.9% active; purified B. subtilis ClpP, FRET peptide cleavage, 20 min; active = well fitted falling curve with a large enough effect; inconclusive = small, poorly fitted or top-dose-only effect; inactive = no such curve, though single readings can be large or run the other way; note: the source files actives as falling curves though it sought activators and does not explain the sign; nearly all actives have a fitted effect of over 65% in size
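Buffer: 100 mM Tris/HCl pH8, 100 mM KCl, 0.05% low protease BSA, 2.5% glycerol, 0.01% Tween-20. ClpP 10 microg/mL final; 20 min RT; delta FRET normalized to ADEP and DMSO controls.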
TDP1 cell noCPT = qHTS for Inhibitors of human tyrosyl-DNA phosphodiesterase 1 (TDP1): qHTS in cells in absence of CPT | DT40 Tdp1-/- hTDP1 cells, no CPT, ATP luminescence, 48 h | Potency, µM (top dose mostly 46.2 µM), for inactives: at the top dose activity change, negative = growth inhibition, hits mostly inhibitors | 420,000 tested, 15% active | AID 686978, 2013; note: % is set by controls: 0 for no effect and ±100 for the full control effect; nearly all actives have a fitted effect of over 55% in size
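A cellular qHTS used chicken DT40 cells lacking endogenous Tdp1 but carrying stably transfected human TDP1. Compounds were applied without camptothecin, and cell growth kinetics were judged by ATP-dependent luminescence after ≥48 hr.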
TDP1 cell CPT = qHTS for Inhibitors of human tyrosyl-DNA phosphodiesterase 1 (TDP1): qHTS in cells in presence of CPT | chicken DT40 Tdp1-/-;hTDP1 cells + 20 nM CPT, ATP luminescence, 48 h | Potency, µM (titrated, usually from 46.2 µM), for inactives: at the top dose activity change, negative = growth inhibition, actives largely listed as inhibitors | 420,000 tested, 12% active | AID 686979, 2013; note: % is set by controls: 0 for no effect and ±100 for the full control effect; nearly all actives have a fitted effect of over 55% in size
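Chicken DT40 Tdp1-/- cells complemented with human TDP1, 400 cells/well, exposed to compounds plus 20 nM camptothecin for at least 48 h at 37 C; viability read as ATP content by CellTiter-Glo luminescence.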
TDP1 block = qHTS Assay for Inhibitors of Tyrosyl-DNA Phosphodiesterase (TDP1); AID 485290, 2010; Potency, µM (series often up to 130 µM), without a hit: at the highest dose activity change, negative = inhibition, hits mostly inhibitors; 350,000 tested, 0.28% active; recombinant TDP1, AlphaScreen DNA substrate cleavage; note: % is set by controls: 0 for no effect and ±100 for the full control effect; nearly all actives have a fitted effect of over 40% in size
Target sequence (Q9NUW8 whole entry, looked up): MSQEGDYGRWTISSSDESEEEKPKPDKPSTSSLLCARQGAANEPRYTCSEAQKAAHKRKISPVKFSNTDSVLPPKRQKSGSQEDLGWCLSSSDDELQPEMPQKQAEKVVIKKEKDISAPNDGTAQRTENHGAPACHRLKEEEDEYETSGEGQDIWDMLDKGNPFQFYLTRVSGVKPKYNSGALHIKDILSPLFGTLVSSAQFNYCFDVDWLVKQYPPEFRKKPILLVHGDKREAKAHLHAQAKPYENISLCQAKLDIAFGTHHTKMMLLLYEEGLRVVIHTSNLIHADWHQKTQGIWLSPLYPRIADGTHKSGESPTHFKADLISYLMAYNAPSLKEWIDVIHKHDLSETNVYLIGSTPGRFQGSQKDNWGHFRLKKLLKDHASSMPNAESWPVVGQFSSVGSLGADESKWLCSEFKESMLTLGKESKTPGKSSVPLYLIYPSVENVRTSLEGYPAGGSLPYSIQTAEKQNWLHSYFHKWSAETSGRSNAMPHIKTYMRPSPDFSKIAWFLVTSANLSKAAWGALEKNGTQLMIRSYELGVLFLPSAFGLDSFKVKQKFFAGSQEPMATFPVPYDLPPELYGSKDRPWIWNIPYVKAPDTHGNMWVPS
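Recombinant E. coli-expressed Tdp1 (1 nM) preincubated with compound 15 min at RT, then 5'-biotin/3'-phosphotyrosine-FITC DNA substrate (15 nM) added for 5 min. AlphaScreen beads (10 ug/ml) added, 10 min RT; tyrosine-FITC cleavage read as signal loss.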
An asterisk follows results filed as active; [ ] = remark or other dose. The list is not random: actives were taken first. Their share in the collection is about 17%. Unless noted, calls come from the whole dose curve; as a rule, active = well fitted curve in the direction sought with a large enough effect; inconclusive = small, poorly fitted or top-dose-only effect, or another doubt; inactive = no such curve, though single readings can be large; an effect the other way counts as inactive or inconclusive. Potency is the fitted concentration of half-maximal effect.

COc1c(Br)cc(Br)cc1/C=N/n1c(C)nnc1C was read as ClpP mod -1.3%, TDP1 cell noCPT inconclusive, TDP1 cell CPT inconclusive and TDP1 block 4.8%.
Screening Cc1ccc(CCNC(=O)c2sc3nc4n(c(=O)c3c2C)CCCC4)cc1 returned ClpP mod -6.3%, TDP1 cell noCPT inconclusive, TDP1 cell CPT inconclusive and TDP1 block 2.6%.
CCOC(=O)c1cnc2ccc(C(=O)OC)cc2c1Nc1ccc2c(c1)OCCO2 was read as ClpP mod -0.6%, TDP1 cell noCPT inconclusive, TDP1 cell CPT inconclusive and TDP1 block 8.4%.
Screening CCCOc1cc(NCc2ccccc2)c2ncn(C(C)C)c2c1 returned ClpP mod -0.8%, TDP1 cell noCPT inconclusive, TDP1 cell CPT inconclusive and TDP1 block 12.2%.
Screening CC[C@H](C)[C@@H]1O[C@]2(CC[C@@H]1C)C[C@H]1C[C@H](CC=C(C)[C@@H](O[C@@H]3C[C@H](OC)[C@H](O[C@@H]4C[C@H](OC)[C@H](O)[C@H](C)O4)[C@H](C)O3)[C@@H](C)C=CC=C3CO[C@@H]4[C@@H](O)C(C)=C[C@@H](C(=O)O1)[C@]34O)O2 returned TDP1 block 8.3%[56.1 µM].
For CC(C)(C)OC(=O)[C@H](Cc1ccccc1)NC(=O)c1nc[nH]c1C(=O)NCCCCCN the results were ClpP mod -4.1%, TDP1 cell noCPT inconclusive, TDP1 cell CPT -20.9% and TDP1 block -0.7%.
`COc1ccc(N2CCN(Cc3nc(N)nc(Nc4ccc(C)c(Cl)c4)n3)CC2)cc1` gave ClpP mod 4.2%, TDP1 cell noCPT 16.4µM*, TDP1 cell CPT 9.2µM* and TDP1 block 14.3%.
For Cc1ccc(CSc2nnc([C@@H]3CCCN3C(=O)OC(C)(C)C)o2)cc1 the results were ClpP mod 1.6%, TDP1 cell noCPT inconclusive, TDP1 cell CPT inconclusive and TDP1 block 1.4%.
`Cc1oc(-c2ccccc2Cl)nc1CSCC(=O)O` gave ClpP mod -5.3%, TDP1 cell noCPT -0.7%, TDP1 cell CPT 5.9% and TDP1 block 3.7%.
CSc1ccc(CCNC(=O)C2CCCN(c3ncnc4c3nc3n4CCCCC3)C2)cc1 (configuration not stated) was read as TDP1 cell noCPT inconclusive, TDP1 cell CPT inconclusive and TDP1 block 4.7%.
`CC1(c2ccccc2)CC(C)(C)N(C(=O)c2cccc(Cl)c2)c2ccccc21` (configuration not stated) gave ClpP mod -0.1%, TDP1 cell noCPT inconclusive, TDP1 cell CPT inconclusive and TDP1 block -2.2%[12.3 µM].
Screening OC[C@@H]1[C@@H](c2ccc(F)cc2)C(c2cccc(Cl)c2)=NN1c1ccccc1 returned ClpP mod 4.2%, TDP1 cell noCPT 23.1µM* and TDP1 cell CPT 20.6µM*.
CC(C)NC(=O)C(c1ccc(F)cc1)N(Cc1ccco1)C(=O)CCC(=O)Nc1ccccn1 (configuration not stated) was read as TDP1 cell noCPT -3.7%, TDP1 cell CPT 5.0% and TDP1 block 5.9%.
N#Cc1ccc(-c2nc3ccc(Br)cn3c2Cc2cccc(F)c2)cc1 was read as ClpP mod -15.8%, TDP1 cell noCPT inconclusive and TDP1 cell CPT inconclusive.
For CC(=O)Nc1cccc(C(=O)OC(C(=O)c2ccc(C)c(C)c2)c2ccccc2)c1 (configuration not stated) the results were ClpP mod 0.9%, TDP1 cell noCPT 16.4µM*, TDP1 cell CPT 16.4µM* and TDP1 block 6.0%.
`Brc1cccc(OCCCCN2CCCCC2)c1` gave ClpP mod -2.2%, TDP1 cell noCPT inconclusive, TDP1 cell CPT 3.6% and TDP1 block -3.5%.
`CCOc1ccc(-c2nnc(NC(=O)c3ccc(OCC(C)C)c(OC)c3)o2)cc1` gave ClpP mod 4.4%, TDP1 cell noCPT 6.51µM*, TDP1 cell CPT 5.8µM* and TDP1 block 11.4%.
Screening COc1cc(/C=C/C(=O)OCC(=O)N2CCCCCC2)cc(OC)c1OC returned ClpP mod 4.0%, TDP1 cell noCPT inconclusive and TDP1 cell CPT -13.0%.
`CCCCOC(=O)Cc1c(O)c2ccccc2[nH]c1=O` gave ClpP mod inconclusive, TDP1 cell noCPT -28.0%, TDP1 cell CPT -9.2% and TDP1 block -2.0%.
For Nc1nc(NCc2ccc(Cl)cc2)c2[nH]cnc2n1 the results were ClpP mod -3.2%, TDP1 cell noCPT inconclusive, TDP1 cell CPT inconclusive and TDP1 block 2.3%.
`O=[N+]([O-])c1ccc(SNc2ccccc2)c([N+](=O)[O-])c1` gave ClpP mod -2.3%, TDP1 cell noCPT inconclusive and TDP1 cell CPT inconclusive.
Screening Cc1ccc(S(=O)(=O)N2CCC(c3ccncc3)CC2)c(C)c1 returned ClpP mod -2.7%, TDP1 cell noCPT 10.3µM*, TDP1 cell CPT 20.6µM* and TDP1 block 3.4%.
Cc1nc(-c2ccc(S(=O)(=O)Nc3cc(Cl)ccc3C)cc2)co1 was read as ClpP mod 2.1%, TDP1 cell noCPT inconclusive, TDP1 cell CPT -26.5% and TDP1 block 9.9%.
Screening COc1cc2c(cc1OC)-c1cc(NCc3ccccn3)nc(=O)n1CC2 returned ClpP mod 28.2µM*, TDP1 cell noCPT inconclusive and TDP1 cell CPT -10.9%.
CSc1ccc(CN(C)C(=O)c2ccc(S(=O)(=O)Nc3ccccc3)cc2)cc1 was read as ClpP mod -2.9%, TDP1 cell noCPT 20.6µM*, TDP1 cell CPT 18.4µM* and TDP1 block 0.2%[0.505 µM].
COc1ccccc1CNC(=O)c1oc2ccc3c(c2c1C)C(=O)CC(C)(C)O3 was read as ClpP mod -26.7%, TDP1 cell noCPT 16.4µM*, TDP1 cell CPT inconclusive and TDP1 block -1.0%.
COCCCn1c(=N)c(C(=O)NCc2ccco2)cc2c(=O)n3ccccc3nc21 was read as ClpP mod 4.3%, TDP1 cell noCPT -27.9% and TDP1 cell CPT -0.9%.
Screening CC(C)Oc1ccc(S(=O)(=O)N2CCOCC2)cc1NC(=O)C1=NN(c2ccccc2)C(=O)CC1 returned ClpP mod 1.8%, TDP1 cell noCPT inconclusive, TDP1 cell CPT inconclusive and TDP1 block 2.7%.
Screening CN(C)c1ccc(CNC(=O)c2ccc(Cn3c(=O)c4cccn4c4cccnc43)cc2)cc1 returned ClpP mod -20.9%, TDP1 cell noCPT 0.206µM*, TDP1 cell CPT inconclusive and TDP1 block -7.7%.
Screening CCc1nnc(NC(=O)c2cc(Cl)ccn2)s1 returned TDP1 cell noCPT 2.59µM* and TDP1 cell CPT 2.91µM*.
Screening Cc1ccc(SCCN2CCC(O)CCC2=O)cc1 (configuration not stated) returned ClpP mod 0.4%, TDP1 cell noCPT -3.7% and TDP1 cell CPT -2.6%.
Screening COC(=O)c1c(NC(=O)CCS(=O)(=O)c2ccccc2)sc2c1CCN(C)C2 returned ClpP mod -5.4%, TDP1 cell noCPT 3.66µM*, TDP1 cell CPT 5.8µM* and TDP1 block 5.9%.
CCn1c(/C=C/c2ccc(F)cc2)nc2ccccc2c1=O was read as ClpP mod -2.4%, TDP1 cell noCPT inconclusive and TDP1 cell CPT inconclusive.
N#C/C(=C\c1ccc(N2CCCCC2)o1)C(=O)Nc1cccc(Br)c1 was read as TDP1 cell noCPT 7.31µM*, TDP1 cell CPT inconclusive and TDP1 block -2.7%.
